The whole screen tested about 5,500 compounds, of which about 2,000 (36%) were called active. Another 18% or so got no clear call; they are omitted. Cut-off read from the data, not from the text of the source: active = normalized growth mostly below about 0.91 (no sharp cut-off); inconclusive = no clear call, values can overlap the other calls; inactive = mostly above about 0.92. The list shows a part of the results.
Assay: chemical genetic growth profiling, strain panel (AID 1159580);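 note: tested at 20 µM; growth read once vehicle control cultures reached saturation at 30 °C; 1 = growth at the plate median or of vehicle wells; lower values mean less growth of the strain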
Conditions: growth OD

Measured: normalized growth

Cc1cc(=O)oc2c(O)c(O)ccc12
inactive: S. cerevisiae deletion strains, locus YJR043C, strain POL32, hits give low values 1 | S. cerevisiae deletion strains, locus YJR066W, strain TOR1, hits give low values 0.94 | S. cerevisiae deletion strains, locus YJR075W, strain HOC1, hits give low values 1.02 | S. cerevisiae deletion strains, locus YKL009W, strain mrt4, hits give low values 0.979 | S. cerevisiae deletion strains, locus YKL068W, hits give low values 1 | S. cerevisiae deletion strains, locus YKL085W, strain MDH1 (second series), hits give low values 0.99 | S. cerevisiae deletion strains, locus YKL085W, strain MDH1, hits give low values 0.99 | S. cerevisiae deletion strains, locus YKL160W, strain elf1, hits give low values 0.992 | S. cerevisiae deletion strains, locus YKR001C, strain vps1, hits give low values 0.99 | S. cerevisiae deletion strains, locus YKR026C, strain gcn3, hits give low values 0.963 | S. cerevisiae deletion strains, locus YKR091W, strain srl3, hits give low values 0.974 | S. cerevisiae deletion strains, locus YLL001W, strain dnm1, hits give low values 0.956 | S. cerevisiae deletion strains, locus YLL026W, hits give low values 0.975 | S. cerevisiae deletion strains, locus YLL041C, strain sdh2, hits give low values 0.993 | S. cerevisiae deletion strains, locus YLR027C, strain aat2, hits give low values 0.968 | S. cerevisiae deletion strains, locus YLR039C, strain RIC1, hits give low values 0.953 | S. cerevisiae deletion strains, locus YLR058C, strain SHM2, hits give low values 1.02 | S. cerevisiae deletion strains, locus YLR102C, strain apc9, hits give low values 1.01 | S. cerevisiae deletion strains, locus YLR113W, strain HOG1, hits give low values 0.981 | S. cerevisiae deletion strains, locus YLR221C, strain rsa3, hits give low values 0.995 | S. cerevisiae deletion strains, locus YLR258W, strain gsy2, hits give low values 0.986 | S. cerevisiae deletion strains, locus YLR262C, strain YPT6 (second series), hits give low values 0.93 | S. cerevisiae deletion strains, locus YLR262C, strain YPT6, hits give low values 0.923 | S. cerevisiae deletion strains, locus YLR268W, strain sec22, hits give low values 0.992 | S. cerevisiae deletion strains, locus YLR320W, strain mms22, hits give low values 0.993 | S. cerevisiae deletion strains, locus YLR330W, strain CHS5, hits give low values 1.02 | S. cerevisiae deletion strains, locus YLR342W, strain FKS1 (second series), hits give low values 0.996 | S. cerevisiae deletion strains, locus YLR342W, strain FKS1, hits give low values 0.971 | S. cerevisiae deletion strains, locus YLR357W, strain rsc2, hits give low values 0.952 | S. cerevisiae deletion strains, locus YLR370C, strain arc18, hits give low values 0.958 | S. cerevisiae deletion strains, locus YLR371W, strain rom2, hits give low values 1 | S. cerevisiae deletion strains, locus YLR384C, strain iki3, hits give low values 0.954 | S. cerevisiae deletion strains, locus YLR418C, strain cdc73, hits give low values 1.03 | S. cerevisiae deletion strains, locus YML016C, strain PPZ1, hits give low values 1.01 | S. cerevisiae deletion strains, locus YML032C, strain rad52, hits give low values 0.997 | S. cerevisiae deletion strains, locus YML120C, strain ndi1, hits give low values 0.974 | S. cerevisiae deletion strains, locus YML124C, strain tub3, hits give low values 1 | S. cerevisiae deletion strains, locus YMR058W, strain fet3, hits give low values 0.964 | S. cerevisiae deletion strains, locus YMR078C, strain ctf18, hits give low values 0.976 | S. cerevisiae deletion strains, locus YMR125W, strain sto1, hits give low values 0.944 | S. cerevisiae deletion strains, locus YMR129W, hits give low values 0.976 | S. cerevisiae deletion strains, locus YMR205C, strain PFK2, hits give low values 0.96 | S. cerevisiae deletion strains, locus YMR223W, strain ubp8, hits give low values 1.02 | S. cerevisiae deletion strains, locus YMR231W, strain pep5, hits give low values 0.967 | S. cerevisiae deletion strains, locus YMR263W, strain SAP30, hits give low values 1 | S. cerevisiae deletion strains, locus YMR307W, strain GAS1, hits give low values 0.965 | S. cerevisiae deletion strains, locus YNL067W, strain RPL9B, hits give low values 1.01 | S. cerevisiae deletion strains, locus YNL071W, strain lat1, hits give low values 0.983 | S. cerevisiae deletion strains, locus YNL153C, strain GIM3, hits give low values 1 | S. cerevisiae deletion strains, locus YNL183C, strain NPR1, hits give low values 0.931 | S. cerevisiae deletion strains, locus YNL209W, strain ssb2, hits give low values 0.977 | S. cerevisiae deletion strains, locus YNL233W, strain BNI4, hits give low values 1.01 | S. cerevisiae deletion strains, locus YNL248C, strain rpa49, hits give low values 1.01 | S. cerevisiae deletion strains, locus YNL250W, strain rad50, hits give low values 0.991 | S. cerevisiae deletion strains, locus YNL271C, strain bni1, hits give low values 1.01 | S. cerevisiae deletion strains, locus YNL298W, strain CLA4, hits give low values 0.991 | S. cerevisiae deletion strains, locus YNL307C, strain MCK1, hits give low values 1.03 | S. cerevisiae deletion strains, locus YNL322C, strain KRE1 (second series), hits give low values 0.968 | S. cerevisiae deletion strains, locus YNR049C, strain mso1, hits give low values 0.959 | S. cerevisiae deletion strains, locus YNR052C, strain pop2, hits give low values 0.984 | S. cerevisiae deletion strains, locus YOL006C, strain TOP1, hits give low values 1.14 | S. cerevisiae deletion strains, locus YOL012C, strain htz1 0.856 | S. cerevisiae deletion strains, locus YOL147C, strain pex11, hits give low values 1.01 | S. cerevisiae deletion strains, locus YOR001W, strain rrp6, hits give low values 0.988 | S. cerevisiae deletion strains, locus YOR061W, strain CKA2, hits give low values 0.999 | S. cerevisiae deletion strains, locus YOR069W, strain VPS5, hits give low values 1.01 | S. cerevisiae deletion strains, locus YOR070C, strain gyp1, hits give low values 0.975 | S. cerevisiae deletion strains, locus YOR080W, strain dia2, hits give low values 0.984 | S. cerevisiae deletion strains, locus YOR083W, strain WHI5, hits give low values 1 | S. cerevisiae deletion strains, locus YOR106W, strain vam3, hits give low values 0.926 | S. cerevisiae deletion strains, locus YOR136W, strain idh2, hits give low values 1.01 | S. cerevisiae deletion strains, locus YOR144C, strain elg1, hits give low values 0.993 | S. cerevisiae deletion strains, locus YOR184W, strain ser1, hits give low values 1.01 | S. cerevisiae deletion strains, locus YOR231W, strain MKK1, hits give low values 0.983 | S. cerevisiae deletion strains, locus YOR265W, strain rbl2, hits give low values 0.991 | S. cerevisiae deletion strains, locus YOR270C, strain vph1, hits give low values 0.864 | S. cerevisiae deletion strains, locus YOR290C, strain snf2, hits give low values 0.962 | S. cerevisiae deletion strains, locus YOR316C, strain cot1, hits give low values 1 | S. cerevisiae deletion strains, locus YPL051W, strain arl3, hits give low values 0.995 | S. cerevisiae deletion strains, locus YPL078C, strain atp4, hits give low values 0.981 | S. cerevisiae deletion strains, locus YPL106C, strain sse1, hits give low values 0.906 | S. cerevisiae deletion strains, locus YPL240C, strain hsp82, hits give low values 0.999 | S. cerevisiae deletion strains, locus YPL256C, strain CLN2, hits give low values 0.971 | S. cerevisiae deletion strains, locus YPR119W, strain clb2, hits give low values 0.985 | S. cerevisiae deletion strains, locus YPR141C, strain kar3, hits give low values 1 | S. cerevisiae deletion strains, locus YPR163C, strain tif3, hits give low values 0.99 | S. cerevisiae deletion strains, locus YPR167C, strain met16, hits give low values 1.02 | S. cerevisiae deletion strains, strain wtn01, hits give low values 0.997 | S. cerevisiae strains, strain wild type, hits give low values 1

From PubChem BioAssay AID1159580 (chemical genetic matrix, 2015)
